HepG2 viability: kills HepG2 cells in TGF-b inhibitor counter-screen. HepG2 CAGA-GFP viability, ATP luminescence, 18 h. Potency, µM (top dose mostly 46.1 µM), for inactives: at the highest dose activity change, negative = cytotoxicity, actives largely listed as cytotoxic. 0.76% of 410,000 active. AID 588856
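HepG2 CAGA-GFP cells (1000/well, DMEM with 1% FBS) received compound, then TGF-beta at 500 pg/mL final, and were incubated 18 hours at 37 degrees C. Viability was read by CellTiter-Glo luminescence. Media-only wells were set as complete cell-killing and DMSO as no toxicity.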
TGFb inhibitor: blocks TGF-b signaling. HepG2 CAGA-GFP TGF-b/SMAD3 reporter, GFP fluorescence, 18 h; TGF-beta stimulated, 500 pg/mL final. 1.2% of 410,000 active. Potency, µM (highest dose often 46.1 µM), inactives show top-dose activity, negative = inhibition, actives largely listed as inhibitors. AID 588855; further: on the % scale 0 is the no-effect control and ±100 the full control effect; nearly all actives have a fitted effect of over 65% in size
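Per well, imaged GFP fluorescence of HEPG2 CAGA-GFP cells gives the signal; cells get compound, then TGF-beta (500 pg/mL final), 18 h at 37 degrees C; %Activity versus -TGF-beta and +DMSO controls.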
TDP1 cell CPT: DT40-hTDP1 cell growth loss with CPT; chicken DT40 Tdp1-/-;hTDP1 cells + 20 nM CPT, ATP luminescence, 48 h; Potency, µM (series often up to 46.2 µM), for the others: at the highest dose activity change, negative = growth inhibition, usual class: inhibitors; 12% of 420,000 active; AID 686979; further: on the % scale 0 is the no-effect control and ±100 the full control effect; nearly all actives have a fitted effect of over 55% in size
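Cell growth measured by CellTiter-Glo luminescence after a minimum 48 h, 37 C compound exposure with 20 nM CPT in Tdp1-knockout DT40 cells stably expressing hTDP1, seeded 400/well; qHTS titration format.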
ATXN2 expr inh: inhibitors of ATXN2 expression; HEK-293 ATXN2-luciferase reporter, luminescence, 24 h; Potency, µM (highest dose often 57 µM), for the others: at the highest dose activity change, negative = inhibition, actives largely listed as inhibitors; 0.72% of 360,000 active; AID 1745845; further: on the % scale 0 is the no-effect control and ±100 the full control effect; nearly all actives have a fitted effect of over 55% in size
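qHTS (up to 57 uM final) was run with 24 h compound exposure of reporter cells at 37 °C. Each well was multiplexed: SteadyGlo luminescence measured ATXN2-luciferase expression after a fluorogenic Gly-Phe-AFC viability readout (25 uM final).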
DT40 TDP1 no CPT: qHTS for Inhibitors of human tyrosyl-DNA phosphodiesterase 1 (TDP1): qHTS in cells in absence of CPT; 15% of 420,000 active; DT40 Tdp1-/- hTDP1 cells, no CPT, ATP luminescence, 48 h; Potency, µM (series often up to 46.2 µM), for the others: at the top dose activity change, negative = growth inhibition, actives largely listed as inhibitors; AID 686978, 2013; further: on the % scale 0 is the no-effect control and ±100 the full control effect; nearly all actives have a fitted effect of over 55% in size
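Seeded 400 DT40-hTDP1 cells/well (vehicle DMSO, no 20 nM CPT); pinned compounds; ≥48 hr at 37 °C; CellTiter-Glo luminescence as viability measure.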
ATXN viability: cell viability loss in ATXN counter-screen. S2 cells (HEK-293 line with an ATXN2-luciferase reporter) viability, CellTiter-Fluor protease fluorescence, 24 h. Potency, µM (highest dose often 56.7 µM), hits mostly cytotoxic. 0.49% of 400,000 active. AID 651635; further: nearly all actives have a fitted effect of over 40% in size
* marks the source's active call; other numbers are inactive results; [ ] = another dose, or the depositor's remark. Most compounds without a hit are left out; they make up all but 17% or so of the library. The call rests on the fitted dose curve; in most records, active means well fitted curve in the direction sought with a large enough effect; inconclusive means small, poorly fitted or top-dose-only effect, or another doubt; inactive means no such curve, though single readings can be large; an effect the other way counts as inactive or inconclusive. Potency means the concentration at half of the fitted maximal effect.

Screening Cc1ccccc1OCCn1c(-c2ccc(Cl)cc2)nc2ccccc2c1=O returned HepG2 viability -16%, TGFb inhibitor -1%, TDP1 cell CPT -12%, ATXN2 expr inh 1%, DT40 TDP1 no CPT -3% and ATXN viability inactive.
For CCCn1nc(C(=O)NC2CCCCCC2)c2ccccc2c1=O the results were HepG2 viability -2%, TGFb inhibitor 0%, TDP1 cell CPT inconclusive, ATXN2 expr inh 2%, DT40 TDP1 no CPT inconclusive and ATXN viability inactive.
Screening Cc1ccccc1CSc1nc2nc(C)c(Cc3ccccc3)c(C)n2n1 returned HepG2 viability -26%, TGFb inhibitor inconclusive, TDP1 cell CPT -109% and DT40 TDP1 no CPT 16µM*.
For CC(=O)NS(=O)(=O)c1ccc(NC(=O)c2ccc(Cl)cc2[N+](=O)[O-])cc1 the results were HepG2 viability -3%, TGFb inhibitor -4%, TDP1 cell CPT 6%, ATXN2 expr inh -1%, DT40 TDP1 no CPT 6% and ATXN viability inactive.
For CCc1ccc(CNC(=O)c2ccc(-c3nc(CS(=O)(=O)c4ccccc4)c(C)o3)cc2)cc1 the results were HepG2 viability -30%, TGFb inhibitor -19%, TDP1 cell CPT 15µM*, ATXN2 expr inh -10%, DT40 TDP1 no CPT inconclusive and ATXN viability inactive.
`Cc1cccc(NC(=O)CN2CCN(C(=O)c3cnn(Cc4ccccc4)c3)CC2)c1C` gave HepG2 viability -16%, TGFb inhibitor -3%, TDP1 cell CPT -7%, ATXN2 expr inh -4%, DT40 TDP1 no CPT -12% and ATXN viability inactive.
`N#Cc1cccnc1N1CCN(C(=O)c2cccc3c2C(=O)c2ccc(-c4ccc(Cl)c(C(F)(F)F)c4)cc2S3(=O)=O)CC1` gave HepG2 viability 5%, TGFb inhibitor 1%, TDP1 cell CPT inconclusive, ATXN2 expr inh 7%, DT40 TDP1 no CPT -23% and ATXN viability inactive.
For CC1(C)CN(c2ccccc2)N(Cc2ccc(F)cc2)C1=O the results were HepG2 viability -13%, TGFb inhibitor 1%, TDP1 cell CPT 9.2µM*, ATXN2 expr inh -11%, DT40 TDP1 no CPT 9.2µM* and ATXN viability inactive.
For N=c1n(Cc2ccccc2)c2ccccc2n1CC(O)COc1ccc(Cl)cc1Cl (stereo not given) the results were HepG2 viability 11µM*, TGFb inhibitor inconclusive, TDP1 cell CPT 21µM*, ATXN2 expr inh -16%[11.3 µM] and DT40 TDP1 no CPT 7.3µM*.
O=c1c2ccccc2n(Cc2ccccc2F)c(=O)n1-c1cccc(F)c1 was read as HepG2 viability 2%, TGFb inhibitor -14%, TDP1 cell CPT inconclusive, ATXN2 expr inh -9%, DT40 TDP1 no CPT 15µM* and ATXN viability inactive.
Screening COc1ccc(NC(=O)C23CC4CC(C2)CC(n2cnc(Br)n2)(C4)C3)cc1Cl returned HepG2 viability -37%, TGFb inhibitor -4%, TDP1 cell CPT inconclusive, ATXN2 expr inh -7%, DT40 TDP1 no CPT 23µM* and ATXN viability inactive.
COCC(=O)Nc1cc(C(=O)N2CCN(c3ccccc3)CC2C)c2c(c1)nc(-c1ccncc1)n2C (stereo not given) was read as TDP1 cell CPT -6%[9.04 µM], DT40 TDP1 no CPT -15% and ATXN viability inactive.
CCCOc1ccc2oc(=O)c3c(c2c1)CCCN3C(=O)CN(C)Cc1ccccc1 was read as HepG2 viability -31%, TGFb inhibitor 13%, TDP1 cell CPT inconclusive, ATXN2 expr inh -9%, DT40 TDP1 no CPT 21µM* and ATXN viability inactive.
Screening Cc1cc(NC(=O)COn2nnc3ccc(S(C)(=O)=O)cc32)ccc1Br returned HepG2 viability -45%, TGFb inhibitor inconclusive, TDP1 cell CPT inconclusive, DT40 TDP1 no CPT 16µM* and ATXN viability inconclusive.
`Cc1ccc2[nH]c(=O)c(CN(CCCO)Cc3nnnn3Cc3ccco3)cc2c1` gave HepG2 viability -2%, TGFb inhibitor 1%, TDP1 cell CPT inconclusive and DT40 TDP1 no CPT inconclusive.
Screening Cc1cc(C)cc(OCC(=O)N(Cc2ccco2)Cc2ccccc2Cl)c1 returned HepG2 viability -47%, TDP1 cell CPT 21µM* and DT40 TDP1 no CPT 21µM*.
`O=C(c1cccc(Cl)c1)N1CCC(=O)N([C@H](COCc2cccc(Cl)c2)Cc2ccccc2)CC1` gave TDP1 cell CPT inconclusive, ATXN2 expr inh inconclusive, DT40 TDP1 no CPT 23µM* and ATXN viability inconclusive.
O=C1C=C(c2ccc(-c3ccccc3)cc2)C[C@@H](c2ccc(F)cc2)C1 was read as HepG2 viability 1%, TGFb inhibitor -11%, TDP1 cell CPT 18µM*, ATXN2 expr inh 9%, DT40 TDP1 no CPT inconclusive and ATXN viability inactive.
For CN(CC(=O)NCCc1ccc(F)cc1)Cc1cccc(Cl)c1 the results were HepG2 viability -6%, TGFb inhibitor -25%, TDP1 cell CPT -17%, ATXN2 expr inh -10%, DT40 TDP1 no CPT inconclusive and ATXN viability inactive.
Screening COc1cccc2cc(-c3nc4sc5c(c4c(=O)[nH]3)CCC(C(C)(C)C)C5)c(=O)oc12 (stereo not given) returned HepG2 viability -17%, TGFb inhibitor 0%, TDP1 cell CPT -3% and DT40 TDP1 no CPT 14%.
Screening COc1ccc(Br)cc1C=NNS(=O)(=O)c1ccc(C)cc1 returned HepG2 viability -41%, TGFb inhibitor inconclusive, TDP1 cell CPT inconclusive, DT40 TDP1 no CPT 7.3µM* and ATXN viability inconclusive.
For O=C(Oc1ccccc1)N1CCC2(CC1)CCN(c1ccncc1)CC2 the results were TDP1 cell CPT 15µM* and DT40 TDP1 no CPT 15µM*.
Screening CCCc1cc(=O)oc2c(C)c(OCC(=O)NCCCN3CCOCC3)ccc12 returned HepG2 viability -9%, TGFb inhibitor 3%, TDP1 cell CPT 0%, ATXN2 expr inh 0%, DT40 TDP1 no CPT -3% and ATXN viability inactive.
`O=c1[nH]c(C2CCN(S(=O)(=O)c3ccccc3C(F)(F)F)CC2)nc2c1nnn2Cc1cccc(F)c1` gave HepG2 viability 4%, TGFb inhibitor inconclusive, TDP1 cell CPT inconclusive, ATXN2 expr inh -34%, DT40 TDP1 no CPT inconclusive and ATXN viability inactive.
O=C(NCc1ccccc1)c1nc(S(=O)(=O)Cc2ccc(F)cc2)ncc1Cl was read as HepG2 viability -112%, TGFb inhibitor inconclusive, TDP1 cell CPT 1.3µM* and DT40 TDP1 no CPT 1.5µM*.
